Results on 40 compounds are retold here after PubChem BioAssay (NCI).

About 83,000 compounds went through this panel and 20% of them were active in at least one assay; those are over-represented in the sample as a whole.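 For each line, cells grew in 96-well plates with the test compound present at a single concentration for 48 hours.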 Activity calls are given as the source filed them. The calls were made as follows: active = growth percent below 10; inactive = the rest.

The test relates to HL-60(TB) leukemia. Kind of test: NCI-60 one-dose screen, 48 h (100 = growth as untreated, 0 = no growth, -100 = all killed). As to conditions: 10 µM unless noted.
Regarding `COc1ccc(NC(=S)N/N=C/c2ccccc2SSCCC(=O)OC[C@H]2O[C@H](O)[C@H](O)[C@@H](O)[C@@H]2O)cc1`, the growth was 75.1% (inactive).

For `COC(=O)[C@H]1Cc2c([nH]c3ccccc23)[C@@H](c2cccs2)N1`, the growth was 99.7% (inactive).

As for `C=C1/C(=C\C=C2/CCC[C@]3(C)[C@@H]([C@H](C)CCCC(C)(C)O)CC[C@@H]23)C[C@@H](OC(=O)CBr)C[C@@H]1O`, the growth is -59.4% (active).

For `OCC(CO)(CCl)CCl`, the growth is 96.3% (inactive).

Regarding `COc1ccc(-c2nc(SCCC(C)C)nc(Nc3ccc(C(=O)O)cc3)c2C#N)cc1`, the growth is 71.6% (inactive).

For the compound `COc1ccc2cc(-c3ccnc4c(N=Nc5ccc(Cl)cc5)c(N)nn34)ccc2c1`, the growth is 98.8% (inactive).

In the case of `C=C(C)[C@@H]1C/C=C(\COC(=O)[C@H](OC(C)=O)C(NC(=O)c2ccccc2)c2ccccc2)CC[C@H]2O[C@]2(C)CC/C=C(\C)CC1` (stereo not given in full), the growth is 29.9% [5 µM] (inactive).

Regarding `CC1=CC(=Nc2ccc(N(C)C)cc2)C=C(C)C1=O`, the growth was 42.8% (inactive).

Consider `O=C1C=CC(Nc2ccccc2[N+](=O)[O-])C1Nc1ccccc1[N+](=O)[O-]` (stereo not given), for which the growth is 25.1% (inactive).

Take `CCc1ccccc1-n1[nH]c(C)c(C=N)c1=O`: the growth was 98.3% (inactive).

`COc1ccc(C/C(C)=C(\c2ccc(OCCN3CCCCCC3)cc2)c2ccc(OC(=O)C3CCCCC3)cc2)cc1`: the growth was 17.1% (inactive).

Turning to `COc1ccc(N/C=C/C2=[N+](C)c3ccccc3C2(C)C)c(OC)c1`, the growth is 99.3% (inactive).

For `O=Nc1c(-c2c(O)[nH]c3cc(Br)ccc23)[nH]c2ccccc12`, the growth is -51.3% (active).

For `CCOC(=O)c1cc(C#N)n2ccc3ccccc3c12`, the growth is 92.1% (inactive).

For `COc1cc(/C=C\c2cc(OC)c(OC)c(OC)c2)cc(NS(=O)(=O)c2ccc(Cl)cc2)c1OC`, the growth is -31% (active).

Take `O=C1COCCN1c1ccc(NCc2cn(Cc3cccc4ccccc34)c3ccccc23)cc1`: the growth is 96.4% (inactive).

For the compound `O=C(Nc1ccc(F)c(Cl)c1)c1n[nH]c(=O)c2ccccc12`, the growth is 86.2% (inactive).

`Cc1ccc(S(=O)(=O)Oc2ccc(NC(=O)c3ccc(Cl)cc3)cc2)cc1`: the growth is 89.2% (inactive).

Turning to `CCCc1cc(C(N)=S)ccn1`, the growth was 103% (inactive).

Consider `COc1ccc(/C=C/C(=O)C(CC2CCC2)C(=O)/C=C/c2ccc(OC)c(OC)c2)cc1OC`, for which the growth was -27.5% (active).

For `Cc1ccc(S(=O)(=O)N(C)CCCCCC(=O)O)cc1`, the growth is 93.4% (inactive).

In the case of `c1ccc(-c2nc3ccccc3s2)cc1`, the growth was 99.5% (inactive).

In the case of `Brc1ccc2c(c1)c(-c1nc(-c3c[nH]c4ncccc34)cs1)cn2CCCN1CCCCC1`, the growth was 13.3% (inactive).

As to `N#Cc1c(-c2ccccc2)cc(-c2ccccc2)n(CCCC(=O)NO)c1=O`, the growth is 10.2% (inactive).

Consider `CCCCCCCCCCCCCCCCOCCCOP(=O)(O)C1CCCN(O)C1=O` (stereo not given), for which the growth is -13.6% (active).

On to `N#Cc1ccc(OC(=O)Nc2c(Cl)cc(Cl)cc2Cl)cc1`, for which the growth is 102% (inactive).

`c1ccc2[nH]c(SSc3nc4ncncc4[nH]3)nc2c1`: the growth was 17.1% (inactive).

In the case of `CCCCNC(=O)Oc1ccc(/C(=C(/CC)Cc2ccccc2)c2ccc(OCCCN(C)C)cc2)cc1`, the growth was 78% (inactive).

In the case of `CCSc1ccc2c(c1)N(CCCN1CCN(C)CC1)c1ccccc1S2`, the growth was 37.1% (inactive).

With `Ic1cccs1`, the growth is 104% (inactive).

Take `O=C(/C=C/c1sc(Cl)nc1Cl)c1ccc(F)cc1`: the growth is 61.2% (inactive).

Consider `Cn1cc(-c2csc(-c3cn(C)c4ncccc34)n2)c2cccnc21`, for which the growth is 95.2% (inactive).

As to `CCc1ccc(CCC(=O)Nc2ncc(Cc3ccc(Cl)cc3)s2)o1`, the growth was -39.6% (active).

On to `Cc1cc2nc3c4ccccc4n(CCN(C)C)c3nc2cc1C`, for which the growth is 8.35% (active).

As for `COc1ccc(/C=N/NC(=O)c2cccc3cc[nH]c23)cc1O`, the growth is 10.1% (inactive).

As to `CC(C)n1c(/C=C/[C@@H](O)C[C@@H](O)CC(=O)O)c(-c2ccc(F)cc2)c2ccccc21`, the growth is 91.4% (inactive).

Turning to `O=c1oc2ccc(Br)cc2c(=O)n1-c1ccc(I)cc1F`, the growth is -49.1% (active).

For `CC[C@H](Nc1ncnc2nc[nH]c12)c1nc2cccc(NCc3ccc(C(=O)NO)nc3)c2c(=O)n1-c1ccccc1`, the growth is 17.8% (inactive).

Regarding `COc1ccc(NS(=O)(=O)c2ccc(C)cc2)c([N+](=O)[O-])c1`, the growth was 90.7% (inactive).

For `COc1ccc(CCN=Cc2ccc(Cl)cc2)cc1OC`, the growth is 86.6% (inactive).
